The source of these data is PubChem BioAssay (NCATS).

One experiment concerns CRL-7250. Put plainly: Cytotoxic Profiling of Annotated Libraries Using Quantitative High-Throughput Screening (AID 1296008). Also: potency is read from the fitted curve at half-maximal effect. As to max response: % is scaled to controls: 0 for no effect and ±100 for the full control effect. Particulars: Five cell lines viability, CellTiter-Glo ATP luminescence, 48-72 h; max response: hits give low values. In outline:
(§1)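 Cytotoxicity was measured as CellTiter-Glo ATP luminescence, read after 10 min at room temperature. Compound treatment of the cells lasted 48 or 72 hr at 37 degrees Celsius in a qHTS format.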
In general terms: ATP-based viability assays read luminescence as a measure of living cells.

For experiment [1], the system named is HaCat. Described as above. Particulars: Five cell lines viability, CellTiter-Glo ATP luminescence, 48-72 h; max response: hits give low values. In outline:
as §1

In the next experiment the test system is NIH3T3. The description is as above. The following applies: Five cell lines viability, CellTiter-Glo ATP luminescence, 48-72 h; max response: hits give low values. The gist of the method:
as §1

The test system of experiment [2] is HACAT. The experiment in a line: qHTS assay to identify novel small-molecules to repurpose for Merkel cell carcinoma treatment (AID 1296009). Particulars: MCC and control cell lines, CellTiter-Glo viability, 72 h; at 44.8 µM (top of the series) unless noted. The gist of the method:
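After compound transfer in DMSO, plates were kept 72 hr at 37 degree celsius. Luminescent ATP signal from CellTiter-Glo served as viability measure, normalized against DMSO and no-cell controls.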
(Quantitative high-throughput screening tests each substance at several concentrations.)

A further experiment relates to KB-3-1. Put plainly: Cytotoxic Profiling of Annotated Libraries Using Quantitative High-Throughput Screening (AID 1296008). Also: potency is read from the fitted curve at half-maximal effect. As to max response: % is scaled to controls: 0 for no effect and ±100 for the full control effect. The following applies: Five cell lines viability, CellTiter-Glo ATP luminescence, 48-72 h; max response: hits give low values. The gist of the method:
as §1

Results filed as inconclusive are left out. Values without a mark were called inactive. Activity calls are given as the source filed them. Calls follow the shape of the dose curve; as a rule, active = well fitted inhibition curve with a large enough effect; inconclusive = small, poorly fitted or top-dose-only effect; inactive = flat fitted curve, though single readings scatter.
Also: nearly all actives have a fitted effect of over 60% in size.

For `COc1ccc(S(=O)(=O)Nc2c(C)cc(C)cc2C)cc1`, the outcome in the experiment on CRL-7250 was inactive. Also, the max response with HaCat [1] is -0.296%; with NIH3T3, 0.769%.
For `CCN1C(C)(C)CC(Oc2ccc(C(=O)Nc3ccc(NC(=O)Nc4cc(C(C)(C)C)on4)cc3)nc2)CC1(C)C`, the max response in the experiment with CRL-7250 is -1.6%. In addition, the result in the experiment on HaCat [1], in the experiment on NIH3T3 and with HACAT [2] was inactive.
`Cc1nc2c(C(F)(F)F)cccc2nc1-c1ccc(-c2cccc(S(C)(=O)=O)c2)cc1`: the values for the max response in the experiment with CRL-7250, in the experiment on HaCat [1] and in the experiment on NIH3T3 were -1.09%, -0.882% and -12.4%, respectively.
As for `CCN(CC)CCCS(=O)(=O)N[C@H](CCc1ccccc1)c1nc(Cc2ccc(Br)cc2)no1`, the max response with CRL-7250 was -4.82%; in the experiment with NIH3T3 it was -16.9%. The call in the experiment on HaCat [1] and in the experiment with HACAT [2] was inactive.
With `N#Cc1ccc(N2N=C3c4ccc(C(=O)O)cc4CC[C@@H]3[C@@H]2C2CCCC2)cc1Cl`, the max response with CRL-7250 was 1.36%; with NIH3T3, -3.29%. Moreover, the call with HaCat [1] and with HACAT [2] was inactive.
For the molecule `Cc1cc(C)cc(-c2cnc3cc(Cl)c(-c4cccc(O)c4)cc3c2OCCCN)c1`, the max response was 3.3% with CRL-7250 and -0.922% in the experiment with NIH3T3. For the same molecule, the molecule was classed as inactive with HaCat [1] and in the experiment on HACAT [2].
Consider `C=C1/C(=C/C=C2\CCC[C@]3(C)[C@@H]([C@H](C)/C=C/[C@@H](C)C(C)C)CC[C@@H]23)C[C@@H](O)C[C@@H]1O`, for which the max response with CRL-7250 is 1.9%. Further, the outcome in the experiment with HaCat [1] and in the experiment on HACAT [2] was “inactive; activator” throughout. Moreover, the Potency in the experiment on NIH3T3 is 326 nM (active).
For the molecule `Cc1c(Cl)cccc1S(=O)(=O)Nc1nc(NCCc2ccccc2)nc2c1CN(Cc1ccccc1)CC2`, the max response with CRL-7250 is 4.69%. For the same molecule, the molecule was classed as inactive in the experiment with HaCat [1], in the experiment on NIH3T3 and in the experiment with HACAT [2].
For the molecule `CCN(Cc1cc(Nc2nc(C)cn3c(-c4cn[nH]c4)cnc23)sn1)C(C)(C)CO`, the Potency is 73.1 nM (active) with CRL-7250, 1460 nM (active) in the experiment with HaCat [1] and 461 nM (active) with NIH3T3.
On to `CC(C)(O)C1CC(=O)C2(C)C(CCC3(C)C(c4ccoc4)OC(=O)C4OC432)C12CCC(=O)OC2` (stereo not drawn), for which, in the experiment with CRL-7250, the max response is -9.62%. The molecule was classed as inactive with HaCat [1] and in the experiment with NIH3T3. The outcome with HACAT [2] is “inactive [at 17.4 µM]”.
As to `C/C=C(/C)C(=O)O[C@@H]1C[C@@H](OC(=O)CC(C)C)C2(C)C3C(=O)C=C(C)C2C3C1(C)C` (stereo partly drawn), the max response is 0.438% in the experiment on CRL-7250, 5.54% in the experiment on KB-3-1 and -2.22% in the experiment with NIH3T3.
`O=C(NCCN1CCC(n2c(=O)[nH]c3ccccc32)CC1)c1cc2cc(F)ccc2[nH]1`: the values for the max response in the experiment with CRL-7250 and with KB-3-1 were 4.31% and 1.32%, respectively. Besides, the molecule was classed as inactive with NIH3T3.
As for `O=C(Nc1cccc2cccnc12)c1ccc(N2C(=O)[C@@H]3C4C=CC(C4)[C@@H]3C2=O)cc1`, the Potency in the experiment on CRL-7250 was 1300 nM (active). Also, the max response in the experiment with KB-3-1 is -2.67%.
On to `COc1ccc2nc3n[nH]c(C)c3c(NCCOCCO)c2c1`, for which the max response is 4.22% in the experiment with CRL-7250, 2.11% in the experiment on KB-3-1 and 2.85% with NIH3T3.
Take `O=C(Nc1nc2ccc([N+](=O)[O-])cc2s1)C1CCCCC1`: the figures for the max response in the experiment with CRL-7250 and in the experiment with NIH3T3 were -7.28% and -1.61%, respectively. Moreover, the molecule was classed as inactive in the experiment on HaCat [1] and in the experiment with HACAT [2].
`CC1(CO)CC2C(O)C3=C(CC(C)(O)C2C1)C(=O)OC3` (stereo not drawn): the max response in the experiment on CRL-7250 is -1.99%; in the experiment with KB-3-1 it was 9.13%; in the experiment on NIH3T3 it was 1.99%.
Consider `CCN1CCC[C@@H]1CNC(=O)c1ccc2c(c1)NC(=O)c1cccc(C)c1S2`, for which the max response in the experiment with CRL-7250 is 2.08%. Moreover, the call with KB-3-1 and with NIH3T3 was inactive.
Take `CCCCc1c(-c2ccc(OC)cc2)[nH]c2nccnc12`: in the experiment on CRL-7250, the call was inactive. Further, the max response in the experiment with KB-3-1 was 2.93%.
`CN(C)C(=O)C(=O)c1cn(C)c2cc(Cl)c(C(=O)N3CCC(Cc4ccc(F)cc4)CC3)cc12`: the max response is -5.29% in the experiment on CRL-7250 and 1.98% with NIH3T3. The molecule was classed as inactive in the experiment on HaCat [1] and with HACAT [2].
On to `CC(=O)O[C@@]12CO[C@@H]1C[C@H](O)[C@@]1(C)C(=O)[C@H](O)C3=C(C)[C@@H](OC(=O)[C@H](O)[C@@H](NC(=O)OC(C)(C)C)c4ccccc4)C[C@@](O)([C@@H](OC(=O)c4ccccc4)C12)C3(C)C` (stereo partly drawn), for which the Potency in the experiment on CRL-7250 is 5 nM (active); in the experiment on KB-3-1 it was 3.6 nM (active); in the experiment with NIH3T3 it was 22.4 nM (active).
`CCCN(CCc1ccsc1)C1CCc2c(O)cccc2C1` (stereo not drawn): in the experiment with CRL-7250, the max response is 4.38%. The molecule was classed as inactive in the experiment with HaCat [1], with NIH3T3 and with HACAT [2].
For `C[C@]12CC[C@@H]3c4ccc(O)c(O)c4CC[C@H]3[C@@H]1CCC2=O`, the values for the max response in the experiment with CRL-7250 and in the experiment on NIH3T3 were -7.43% and -17.9%, respectively. The molecule was classed as inactive in the experiment with HaCat [1] and with HACAT [2].
`Cc1cc(C)c2c(c1)C(N(Cc1cc(C(F)(F)F)cc(C(F)(F)F)c1)c1nnn(C)n1)CCCN2CC1CCC(C(=O)O)CC1` (stereo not drawn): the max response with CRL-7250 was 2.9%. Moreover, the Potency in the experiment with KB-3-1 is 14600 nM (active).
On to `COc1ccc([C@H]2Cc3cccc(O)c3C(=O)O2)cc1OC`, for which the max response in the experiment on CRL-7250 was -21.6%; in the experiment with KB-3-1 it was 2.52%.
Consider `COc1cc2c(cc1-c1c(C)noc1C)ncc1[nH]c(=O)n(C(C)c3ccccn3)c12` (stereo not drawn), for which the Potency with CRL-7250 was 5800 nM (active); in the experiment with NIH3T3 it was 7310 nM (active). Moreover, the result in the experiment on HaCat [1] and in the experiment with HACAT [2] was inactive.
